Here are results for one sequence from publication PMC7862700, “An all-to-all approach to the identification of sequence-specific readers for epigenetic DNA modifications on cytosine”.

Assay in all cases: DAPPL (digital affinity profiling via proximity ligation, sequencing); 10 mM Tris-HCl pH 7.5, 50 mM NaCl, 1 mM DTT, 4% glycerol, room temperature, 30 min; GST-TFs on glutathione beads, 16-mer random dsDNA library, 0.1% formaldehyde crosslink after washing; high values mean tight binding
In assay [1] the target is T1, FEV (Homo sapiens, UniProt Q99581 1-238).
T1 sequence: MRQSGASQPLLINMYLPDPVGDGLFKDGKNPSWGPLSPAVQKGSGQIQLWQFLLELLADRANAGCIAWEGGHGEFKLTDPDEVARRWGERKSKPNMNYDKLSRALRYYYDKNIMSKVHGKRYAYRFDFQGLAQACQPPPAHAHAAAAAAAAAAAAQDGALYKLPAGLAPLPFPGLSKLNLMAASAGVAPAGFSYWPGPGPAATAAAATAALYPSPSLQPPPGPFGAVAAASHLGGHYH
The conditions noted are these: protein: recombinant; tags: N-terminal GST; dsDNA, one strand shown. The essentials:
(§1)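 A tag-only sample was pooled with DNA-barcoded human transcription factors that had been expressed in yeast as GST fusions and captured on glutathione beads. The pools were incubated for 30 min at room temperature with 200 nmole of a random double-stranded 16-mer DNA library in Tris/NaCl/DTT/glycerol buffer, then washed, crosslinked with 0.1% formaldehyde, proximity-ligated (BsaI/T4 ligase, 1 h, 37 °C), PCR-amplified and sequenced on an Illumina NextSeq500. Binding signal is each hexamer's read frequency for a factor divided by its frequency for the tag-only sample.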

The target of assay [2] is ETV5 (Homo sapiens, UniProt P41161 1-510). To be noted: protein: recombinant; tags: N-terminal GST; dsDNA, one strand shown. The essentials:
as §1

Assay [3] concerns the target HSF1 (Homo sapiens, UniProt Q00613 1-529). To be noted: protein: recombinant; tags: N-terminal GST; chain copies: 3; dsDNA, one strand shown. The procedure, abridged:
as §1

Assay [4] addresses T2, SPIC (Homo sapiens, UniProt Q8N5J4 1-248).
T2 sequence: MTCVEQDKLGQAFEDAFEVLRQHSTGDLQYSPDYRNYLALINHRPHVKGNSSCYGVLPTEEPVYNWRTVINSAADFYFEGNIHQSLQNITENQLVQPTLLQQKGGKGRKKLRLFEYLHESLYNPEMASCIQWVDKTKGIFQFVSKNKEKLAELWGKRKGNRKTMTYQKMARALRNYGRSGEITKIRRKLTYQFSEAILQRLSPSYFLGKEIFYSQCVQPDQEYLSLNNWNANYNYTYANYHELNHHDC
The conditions noted are these: protein: recombinant; tags: N-terminal GST; dsDNA, one strand shown. The procedure, abridged: as §1

Assay [5] concerns the target ELF4 (Homo sapiens, UniProt Q99607 1-663). The conditions noted are these: protein: recombinant; tags: N-terminal GST; dsDNA, one strand shown. The procedure, abridged: as §1
Assay [6] deals with T3, ELK4 (Homo sapiens, UniProt P28324-2 1-405).
T3 sequence: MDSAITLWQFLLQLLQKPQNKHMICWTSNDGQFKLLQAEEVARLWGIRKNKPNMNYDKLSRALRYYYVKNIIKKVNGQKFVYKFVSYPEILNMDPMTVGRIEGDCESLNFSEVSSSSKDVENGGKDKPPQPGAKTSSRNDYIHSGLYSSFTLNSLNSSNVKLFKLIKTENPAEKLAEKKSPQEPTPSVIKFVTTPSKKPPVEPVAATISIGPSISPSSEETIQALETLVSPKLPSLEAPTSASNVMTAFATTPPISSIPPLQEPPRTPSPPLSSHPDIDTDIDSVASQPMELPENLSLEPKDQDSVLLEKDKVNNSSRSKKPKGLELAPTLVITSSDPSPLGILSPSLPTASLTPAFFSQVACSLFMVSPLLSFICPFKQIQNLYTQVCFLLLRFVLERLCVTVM
To be noted: protein: recombinant; tags: N-terminal GST; dsDNA, one strand shown. The procedure, abridged: as §1

Assay [7] deals with T4, ETV2 (Homo sapiens, UniProt O00321 1-342).
T4 sequence: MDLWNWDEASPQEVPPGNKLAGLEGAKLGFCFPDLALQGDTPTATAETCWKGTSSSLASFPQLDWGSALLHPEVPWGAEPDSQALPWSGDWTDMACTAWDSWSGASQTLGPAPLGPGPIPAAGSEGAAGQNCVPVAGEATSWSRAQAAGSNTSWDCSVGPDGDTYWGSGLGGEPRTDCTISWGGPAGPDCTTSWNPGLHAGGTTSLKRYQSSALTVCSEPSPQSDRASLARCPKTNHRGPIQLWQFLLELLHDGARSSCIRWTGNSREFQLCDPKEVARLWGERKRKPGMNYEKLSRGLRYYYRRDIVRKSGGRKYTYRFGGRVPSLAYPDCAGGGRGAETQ
To be noted: protein: recombinant; tags: N-terminal GST; dsDNA, one strand shown. The essentials:
as §1

Assay [8] has as its target T5, ELF3 (Homo sapiens, UniProt P78545 1-371).
T5 sequence: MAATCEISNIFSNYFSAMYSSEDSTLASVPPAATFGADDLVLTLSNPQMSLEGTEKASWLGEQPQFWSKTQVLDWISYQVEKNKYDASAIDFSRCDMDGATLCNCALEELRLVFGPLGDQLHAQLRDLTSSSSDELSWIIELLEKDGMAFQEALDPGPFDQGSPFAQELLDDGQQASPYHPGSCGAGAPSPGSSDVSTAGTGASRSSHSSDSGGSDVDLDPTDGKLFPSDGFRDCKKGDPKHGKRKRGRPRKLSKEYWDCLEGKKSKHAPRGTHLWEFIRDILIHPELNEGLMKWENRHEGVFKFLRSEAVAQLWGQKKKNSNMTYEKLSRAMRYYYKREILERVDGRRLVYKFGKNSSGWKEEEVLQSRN
The conditions noted are these: protein: recombinant; tags: N-terminal GST; dsDNA, one strand shown. The procedure, abridged:
as §1

In assay [9] the target is CRX (Homo sapiens, UniProt O43186 1-299). To be noted: protein: recombinant; tags: N-terminal GST; dsDNA, one strand shown. The essentials: as §1
Sequence of CRX (O43186 whole entry): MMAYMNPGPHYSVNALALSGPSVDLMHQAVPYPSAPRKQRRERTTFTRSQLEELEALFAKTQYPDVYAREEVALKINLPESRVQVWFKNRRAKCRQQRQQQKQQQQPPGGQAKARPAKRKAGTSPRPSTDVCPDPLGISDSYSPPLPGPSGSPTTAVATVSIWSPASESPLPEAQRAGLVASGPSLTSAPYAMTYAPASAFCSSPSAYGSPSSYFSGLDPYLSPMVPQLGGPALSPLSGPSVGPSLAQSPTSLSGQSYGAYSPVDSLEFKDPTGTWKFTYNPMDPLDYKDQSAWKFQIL
Assay [10] has as its target ETV1 (Homo sapiens, UniProt P50549 1-477). The conditions noted are these: protein: recombinant; tags: N-terminal GST; dsDNA, one strand shown. The essentials: as §1
For assay [11], the target named is T6, ERF (Homo sapiens, UniProt P50548 1-548).
T6 sequence: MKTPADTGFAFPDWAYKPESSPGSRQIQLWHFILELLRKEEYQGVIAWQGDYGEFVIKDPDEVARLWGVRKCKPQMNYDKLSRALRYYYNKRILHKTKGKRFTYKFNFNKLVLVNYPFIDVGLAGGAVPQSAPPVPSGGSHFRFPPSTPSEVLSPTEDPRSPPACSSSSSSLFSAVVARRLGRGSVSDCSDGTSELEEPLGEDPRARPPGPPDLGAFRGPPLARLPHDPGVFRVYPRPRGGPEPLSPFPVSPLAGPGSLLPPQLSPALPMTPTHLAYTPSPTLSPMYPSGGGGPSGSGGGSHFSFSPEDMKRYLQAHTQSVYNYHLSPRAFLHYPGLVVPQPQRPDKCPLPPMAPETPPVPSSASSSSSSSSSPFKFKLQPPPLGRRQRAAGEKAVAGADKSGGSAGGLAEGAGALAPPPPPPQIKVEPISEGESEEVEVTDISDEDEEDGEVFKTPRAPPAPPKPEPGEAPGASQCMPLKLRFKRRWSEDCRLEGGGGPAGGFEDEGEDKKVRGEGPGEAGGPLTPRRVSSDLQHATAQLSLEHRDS
The conditions noted are these: protein: recombinant; tags: N-terminal GST; dsDNA, one strand shown. The essentials: as §1

Assay [12] deals with T7, ETV3L (Homo sapiens, UniProt Q6ZN32 1-361).
T7 sequence: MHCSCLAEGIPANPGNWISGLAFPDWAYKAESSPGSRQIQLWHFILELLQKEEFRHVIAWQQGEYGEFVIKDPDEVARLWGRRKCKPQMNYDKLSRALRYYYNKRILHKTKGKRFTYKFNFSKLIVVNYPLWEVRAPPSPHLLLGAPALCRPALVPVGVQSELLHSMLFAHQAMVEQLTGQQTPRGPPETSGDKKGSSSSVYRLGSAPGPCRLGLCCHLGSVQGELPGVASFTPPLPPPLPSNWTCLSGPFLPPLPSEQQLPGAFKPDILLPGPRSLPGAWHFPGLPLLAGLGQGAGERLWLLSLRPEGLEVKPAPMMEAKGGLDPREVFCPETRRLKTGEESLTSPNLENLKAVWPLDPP
The conditions noted are these: protein: recombinant; tags: N-terminal GST; dsDNA, one strand shown. The essentials: as §1

For assay [13], the target named is T8, ETS2 (Homo sapiens, UniProt P15036 1-469).
T8 sequence: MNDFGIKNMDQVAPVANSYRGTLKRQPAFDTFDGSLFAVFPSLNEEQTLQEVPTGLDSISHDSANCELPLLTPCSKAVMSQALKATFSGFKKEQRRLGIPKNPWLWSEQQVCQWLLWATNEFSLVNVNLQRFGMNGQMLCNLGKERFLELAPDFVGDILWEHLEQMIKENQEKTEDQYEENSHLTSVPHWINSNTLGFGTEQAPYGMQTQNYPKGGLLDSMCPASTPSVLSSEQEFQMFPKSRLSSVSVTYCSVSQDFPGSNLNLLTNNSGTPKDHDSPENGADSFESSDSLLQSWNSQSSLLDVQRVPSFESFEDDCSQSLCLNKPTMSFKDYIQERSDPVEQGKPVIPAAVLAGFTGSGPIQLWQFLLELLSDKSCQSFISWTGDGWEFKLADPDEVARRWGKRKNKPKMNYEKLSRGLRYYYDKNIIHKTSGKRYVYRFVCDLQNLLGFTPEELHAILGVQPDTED
The conditions noted are these: protein: recombinant; tags: N-terminal GST; dsDNA, one strand shown. The procedure, abridged: as §1

Assay [14] addresses T9, SPDEF (Homo sapiens, UniProt O95238 1-335).
T9 sequence: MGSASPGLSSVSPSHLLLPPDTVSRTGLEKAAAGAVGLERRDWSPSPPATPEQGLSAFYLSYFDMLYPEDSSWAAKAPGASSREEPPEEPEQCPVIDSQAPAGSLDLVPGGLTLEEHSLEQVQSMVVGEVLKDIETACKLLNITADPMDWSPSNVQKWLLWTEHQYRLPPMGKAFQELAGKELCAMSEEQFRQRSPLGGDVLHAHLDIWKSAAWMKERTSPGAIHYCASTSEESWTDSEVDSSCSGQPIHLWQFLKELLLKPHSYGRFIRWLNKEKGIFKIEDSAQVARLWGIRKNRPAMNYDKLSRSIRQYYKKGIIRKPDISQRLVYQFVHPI
To be noted: protein: recombinant; tags: N-terminal GST; dsDNA, one strand shown. The essentials: as §1

For assay [15], the target named is T10, ETV7 (Homo sapiens, UniProt Q9Y603 1-341).
T10 sequence: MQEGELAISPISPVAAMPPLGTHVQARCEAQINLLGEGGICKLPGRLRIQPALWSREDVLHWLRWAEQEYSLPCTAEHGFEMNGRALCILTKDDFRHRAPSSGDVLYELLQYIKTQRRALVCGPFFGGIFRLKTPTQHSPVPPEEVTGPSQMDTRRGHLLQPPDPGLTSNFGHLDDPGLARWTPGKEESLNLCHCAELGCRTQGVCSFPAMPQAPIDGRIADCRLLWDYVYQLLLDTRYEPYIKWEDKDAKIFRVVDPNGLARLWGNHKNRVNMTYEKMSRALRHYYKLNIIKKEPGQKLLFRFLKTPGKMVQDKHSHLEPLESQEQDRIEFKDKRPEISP
The conditions noted are these: protein: recombinant; tags: N-terminal GST; dsDNA, one strand shown. The essentials: as §1

The target in assay [16] is T11, ELF5 (Homo sapiens, UniProt Q9UKW6-2 1-255).
T11 sequence: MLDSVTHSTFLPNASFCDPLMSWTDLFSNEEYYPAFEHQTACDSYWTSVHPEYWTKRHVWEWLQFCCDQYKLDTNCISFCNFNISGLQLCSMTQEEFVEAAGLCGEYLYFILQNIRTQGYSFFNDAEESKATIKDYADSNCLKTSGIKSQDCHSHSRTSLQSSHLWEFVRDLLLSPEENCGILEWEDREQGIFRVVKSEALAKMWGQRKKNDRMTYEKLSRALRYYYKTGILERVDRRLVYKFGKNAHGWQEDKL
The conditions noted are these: protein: recombinant; tags: N-terminal GST; dsDNA, one strand shown. The procedure, abridged: as §1

Assay [17] deals with T12, ETV3 (Homo sapiens, UniProt P41162-2 1-143).
T12 sequence: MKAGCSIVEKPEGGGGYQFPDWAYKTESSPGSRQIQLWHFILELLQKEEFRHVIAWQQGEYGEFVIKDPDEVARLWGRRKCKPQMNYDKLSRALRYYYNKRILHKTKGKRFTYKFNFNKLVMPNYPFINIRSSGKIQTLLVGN
The conditions noted are these: protein: recombinant; tags: N-terminal GST; dsDNA, one strand shown. The essentials: as §1

The target in assay [18] is ETV6 (Homo sapiens, UniProt P41212 1-452). To be noted: protein: recombinant; tags: N-terminal GST; dsDNA, one strand shown. The essentials: as §1
Sequence of ETV6 (P41212 whole entry): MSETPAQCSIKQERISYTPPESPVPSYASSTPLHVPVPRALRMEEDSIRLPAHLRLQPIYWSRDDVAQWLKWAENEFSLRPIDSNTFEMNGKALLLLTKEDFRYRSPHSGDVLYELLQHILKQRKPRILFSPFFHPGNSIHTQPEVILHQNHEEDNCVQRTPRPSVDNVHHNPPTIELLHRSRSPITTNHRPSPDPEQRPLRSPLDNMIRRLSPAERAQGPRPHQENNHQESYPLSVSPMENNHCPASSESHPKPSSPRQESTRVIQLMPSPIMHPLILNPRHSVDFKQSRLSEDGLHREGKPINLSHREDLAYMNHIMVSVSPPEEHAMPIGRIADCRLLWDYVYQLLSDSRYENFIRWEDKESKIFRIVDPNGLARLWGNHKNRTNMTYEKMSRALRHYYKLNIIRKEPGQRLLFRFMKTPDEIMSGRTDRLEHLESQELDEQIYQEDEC

Sequence of ETV1 (P50549 whole entry): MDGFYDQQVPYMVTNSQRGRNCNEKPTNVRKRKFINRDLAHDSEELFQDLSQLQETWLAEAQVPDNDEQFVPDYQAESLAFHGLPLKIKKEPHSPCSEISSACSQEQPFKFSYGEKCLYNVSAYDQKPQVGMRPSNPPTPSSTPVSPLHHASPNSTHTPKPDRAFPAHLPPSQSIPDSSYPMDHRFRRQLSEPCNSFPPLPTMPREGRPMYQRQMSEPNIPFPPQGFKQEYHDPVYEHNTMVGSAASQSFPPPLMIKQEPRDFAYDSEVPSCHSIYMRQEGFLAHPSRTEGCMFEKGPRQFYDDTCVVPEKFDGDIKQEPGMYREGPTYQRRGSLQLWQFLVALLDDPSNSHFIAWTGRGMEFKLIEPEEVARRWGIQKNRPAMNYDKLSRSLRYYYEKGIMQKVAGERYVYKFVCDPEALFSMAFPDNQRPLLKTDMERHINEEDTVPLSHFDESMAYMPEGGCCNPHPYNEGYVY
Sequence of ETV5 (P41161 whole entry): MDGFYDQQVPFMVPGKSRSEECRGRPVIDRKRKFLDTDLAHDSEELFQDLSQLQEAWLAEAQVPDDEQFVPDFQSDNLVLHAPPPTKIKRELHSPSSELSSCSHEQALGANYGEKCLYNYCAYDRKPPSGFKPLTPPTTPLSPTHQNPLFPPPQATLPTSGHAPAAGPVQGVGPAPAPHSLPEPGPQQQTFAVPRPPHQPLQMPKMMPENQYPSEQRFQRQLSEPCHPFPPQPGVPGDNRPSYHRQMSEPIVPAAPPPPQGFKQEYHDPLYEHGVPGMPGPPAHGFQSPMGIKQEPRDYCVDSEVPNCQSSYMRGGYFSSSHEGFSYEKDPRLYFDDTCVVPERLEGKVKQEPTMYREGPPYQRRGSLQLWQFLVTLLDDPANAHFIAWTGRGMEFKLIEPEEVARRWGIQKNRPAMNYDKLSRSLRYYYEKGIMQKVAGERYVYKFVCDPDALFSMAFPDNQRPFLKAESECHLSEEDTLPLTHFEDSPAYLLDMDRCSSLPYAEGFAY
Sequence of HSF1 (Q00613 whole entry): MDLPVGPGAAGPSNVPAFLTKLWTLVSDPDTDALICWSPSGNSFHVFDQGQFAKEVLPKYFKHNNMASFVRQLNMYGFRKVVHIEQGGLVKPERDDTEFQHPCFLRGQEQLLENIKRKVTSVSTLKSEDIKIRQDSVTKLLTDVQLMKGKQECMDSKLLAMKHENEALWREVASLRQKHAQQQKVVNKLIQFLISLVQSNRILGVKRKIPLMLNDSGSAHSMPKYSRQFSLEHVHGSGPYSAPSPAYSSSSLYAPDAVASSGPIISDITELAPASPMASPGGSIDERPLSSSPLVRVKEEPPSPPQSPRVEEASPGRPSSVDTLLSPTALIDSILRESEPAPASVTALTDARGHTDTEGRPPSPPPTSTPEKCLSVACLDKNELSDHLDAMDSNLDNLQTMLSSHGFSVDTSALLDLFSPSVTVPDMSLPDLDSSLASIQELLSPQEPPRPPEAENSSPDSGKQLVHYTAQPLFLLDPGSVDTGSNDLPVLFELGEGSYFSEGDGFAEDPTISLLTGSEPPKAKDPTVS
Sequence of ELF4 (Q99607 whole entry): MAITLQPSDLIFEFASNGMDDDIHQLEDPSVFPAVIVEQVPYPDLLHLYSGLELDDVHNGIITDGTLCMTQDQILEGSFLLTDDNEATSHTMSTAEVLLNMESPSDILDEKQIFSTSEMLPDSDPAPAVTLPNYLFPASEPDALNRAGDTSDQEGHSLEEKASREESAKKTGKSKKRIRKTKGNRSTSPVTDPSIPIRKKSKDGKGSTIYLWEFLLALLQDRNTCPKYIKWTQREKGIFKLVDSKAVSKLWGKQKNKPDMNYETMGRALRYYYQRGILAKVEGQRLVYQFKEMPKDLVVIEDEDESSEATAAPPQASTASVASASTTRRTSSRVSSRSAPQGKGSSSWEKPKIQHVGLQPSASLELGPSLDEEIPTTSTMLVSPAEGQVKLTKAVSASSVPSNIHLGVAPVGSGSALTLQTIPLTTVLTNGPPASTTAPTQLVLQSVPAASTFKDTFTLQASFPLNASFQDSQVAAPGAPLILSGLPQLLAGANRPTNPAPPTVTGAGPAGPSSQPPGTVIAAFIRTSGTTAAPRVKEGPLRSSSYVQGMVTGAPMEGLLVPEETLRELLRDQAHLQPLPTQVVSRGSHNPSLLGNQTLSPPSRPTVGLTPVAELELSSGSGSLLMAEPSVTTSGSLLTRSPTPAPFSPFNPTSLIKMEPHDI

As to GCCTCT, the binding signal in assay [1] is 1.39 fold enrichment (6-mer frequency, TF over GST control); in assay [2] it was 1.39 fold enrichment (6-mer frequency, TF over GST control); in assay [3], 1.25 fold enrichment (6-mer frequency, TF over GST control); in assay [4], 1.21 fold enrichment (6-mer frequency, TF over GST control); in assay [5], 1.42 fold enrichment (6-mer frequency, TF over GST control); in assay [6], 1.28 fold enrichment (6-mer frequency, TF over GST control). Besides, the binding signal was 1.45 fold enrichment (6-mer frequency, TF over GST control) in [7]; 1.28 fold enrichment (6-mer frequency, TF over GST control) in [8]; 1.28 fold enrichment (6-mer frequency, TF over GST control) in assay [9]; 1.32 fold enrichment (6-mer frequency, TF over GST control) in [10]; 1.25 fold enrichment (6-mer frequency, TF over GST control) in [11]; 1.32 fold enrichment (6-mer frequency, TF over GST control) in assay [12]. For the same sequence, the binding signal in [13] was 1.25 fold enrichment (6-mer frequency, TF over GST control); in assay [14], 1.3 fold enrichment (6-mer frequency, TF over GST control); in assay [15] it was 1.35 fold enrichment (6-mer frequency, TF over GST control); in assay [16] it was 1.27 fold enrichment (6-mer frequency, TF over GST control); in [17] it was 1.34 fold enrichment (6-mer frequency, TF over GST control); in assay [18], 1.35 fold enrichment (6-mer frequency, TF over GST control).
